Screens as filed in PubChem BioAssay.
GSH fluor: compound fluoresces at 488/530 nm on GSH beads; AID 1776; GSH beads flow cytometry, compound fluorescence 488/530 nm; hits give high values; fluorescence (KMESF) at 10 µM; hit rate 0.25% among 190,000; in the data active = fluorescence above about 89;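 also: glutathione beads carrying GST-tagged Bcl family fusion proteins plus one bare bead set; values are compound well signal with DMSO vehicle wells as background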
RGS4-Gao reg: modulates binding of RGS4 to human Galphao | P09471 | Multiplexed bead flow cytometry; actives lie on both sides | binding response (% of control), % at 10 µM | hit rate 0.33% among 220,000 | AID 1415; in the data active = binding response below about 49% or above about 150%; inactive = in between;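 also: fluorescent Galphao activated with aluminum fluoride binding bead-coupled RGS4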
Target sequence (P09471 whole entry, looked up): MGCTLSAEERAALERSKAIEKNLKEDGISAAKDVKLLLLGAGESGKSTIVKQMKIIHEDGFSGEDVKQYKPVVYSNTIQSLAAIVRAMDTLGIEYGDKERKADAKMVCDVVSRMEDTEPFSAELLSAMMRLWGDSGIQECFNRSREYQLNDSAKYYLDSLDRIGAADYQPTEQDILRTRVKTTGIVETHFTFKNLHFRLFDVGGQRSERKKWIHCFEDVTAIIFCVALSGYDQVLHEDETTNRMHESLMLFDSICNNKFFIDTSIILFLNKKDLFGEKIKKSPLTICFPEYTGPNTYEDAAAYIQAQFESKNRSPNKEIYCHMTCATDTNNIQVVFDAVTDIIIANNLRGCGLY
RGS8-Gao: regulators of human RGS8-Galphao interaction. hit rate 0.34% among 220,000. response (percent of control binding), % at 10 µM. multiplexed bead flow cytometry, RGS8-Galphao binding; actives lie on both sides. P09471; in the data active = response below about 60% or above about 140%; inactive = in between;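 also: Galphao activated as the GDP aluminium fluoride complex binding bead-coupled RGS8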
Avidin bead fluor: compound fluoresces at 488/530 nm on avidin beads. AID 1775. hit rate 0.38% among 220,000. compound fluorescence 488/530 nm, flow cytometry; hits give high values. fluorescence (KMESF) at 10 µM; in the data active = fluorescence above about 47
RGS7-Gao reg: modulates binding of RGS7 to human Galphao | P09471 | hit rate 0.35% among 220,000 | binding response (% of control), % at 10 µM | AID 1439 | Multiplexed bead flow cytometry; actives lie on both sides; in the data active = binding response below about 49% or above about 150%; inconclusive = no clear call, values can overlap the other calls; inactive = in between;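 also: fluorescent Galphao held in activated GDP-AlF4 state binding bead-coupled RGS7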
RGS16-Gao: regulators of human RGS16-Galphao interaction | O15492+P09471 | bead-based flow cytometry RGS16-Galphao binding, fluorescence; actives lie on both sides | binding response (% of control), % at 10 µM | hit rate 0.38% among 220,000; call rule not given here;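 also: Galphao activated by GDP with aluminum fluoride before binding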
Target sequence (O15492 whole entry, looked up): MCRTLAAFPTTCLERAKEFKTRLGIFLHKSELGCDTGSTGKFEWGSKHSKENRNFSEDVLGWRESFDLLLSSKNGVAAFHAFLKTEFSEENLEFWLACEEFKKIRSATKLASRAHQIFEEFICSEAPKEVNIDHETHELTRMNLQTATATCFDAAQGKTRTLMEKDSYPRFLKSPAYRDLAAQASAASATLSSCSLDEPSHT
Target sequence (P09471 whole entry, looked up): as the sequence (P09471 whole entry, looked up) above
* = called active by the depositor; ? = inconclusive; / = no result given; [ ] = another dose, or the depositor's remark. A selection: hits, their analogues and other compounds. The true share with any hit is near 1.2%.

SMILES | GSH fluor | RGS4-Gao reg | RGS8-Gao | Avidin bead fluor | RGS7-Gao reg | RGS16-Gao
O=C1CC(c2ccccc2Cl)c2c(sc3c(=O)[nH]c(CCl)nc23)N1 (configuration not stated) | / | 98 | 100 | 11 | ? | 100
COc1cccc2sc(NC(=O)c3ccc(Br)s3)nc12 | 265* | 87 | 91 | 7 | 87 | 92
Cc1cc(NC(=O)C2CC(=O)OC2c2ccccc2)no1 (configuration not stated) | 29 | 96 | 101 | 13 | 97 | 100
Cc1onc(-c2ccccc2Cl)c1C(=O)NCc1cccs1 | 22 | 101 | 103 | 17 | 102 | 103
O=C(c1cnccn1)N(Cc1cccs1)C1(C(=O)NC2CCCC2)CCCCC1 | 86 | 91 | 81 | 4 | 96 | 52
Cc1ccc(NC(=O)C(=O)NCc2ccc(/C=N/NC(=O)c3c(C)nc4ccccn34)o2)cc1 | 12 | 101 | 98 | 22 | 98 | 100
CCCOc1ccc(C(=O)NCC(c2cccs2)N(C)C)cc1OC (configuration not stated) | 9 | 103 | 103 | 17 | 104 | 100
CC(C)CNC(=O)COC(=O)CCC(=O)c1ccc(Cl)cc1 | 12 | 96 | 96 | 7 | 99 | 81
COc1cccc(CSc2nnc(C(F)(F)F)n2Cc2ccc(F)cc2)c1 | 27 | 20* | 12* | -2 | 12* | 0.4*
CCOc1cccc(CNCCSc2nnnn2C)c1 | 29 | 95 | 82 | 5 | 97 | 25
COC(=O)CSc1nnc(SCc2ccc(OC)cc2)s1 | 26 | 100 | 100 | 50* | 104 | 102
CC1=NN(C(=O)CSCc2ccccc2)C(O)(c2ccc(F)cc2)C1 (configuration not stated) | 15 | 100 | 100 | 9 | ? | 99
CC(=O)Nc1ccc(NC(=O)c2cccc3c2-c2ccccc2C3=O)cc1 | 8 | 109 | 107 | 99* | 140 | 115
O=C(c1c[nH]c2ccc(S(=O)(=O)N3CCC4(CC3)OCCO4)cc2c1=O)N1CCOCC1 | 12 | 100 | 101 | 51* | 103 | 99
COCCNc1ccnc2c(Cl)cccc12 | 26 | 99 | 96 | 4 | 104 | 77
CCOC(=O)COc1c(Br)cc(/C=C2\SC(=O)N(CC(=O)N3CCCC3)C2=O)cc1OC | 44 | 103 | 101 | 80* | 122 | 103
Cc1nn(CC#N)c(=O)n1-c1ccccc1 | 262* | 99 | 98 | 7 | 98 | 97
CCOc1ccc(NC(=S)Nc2ccc(OC(F)(F)F)cc2)cc1 | 146* | 98 | 101 | 5 | 98 | 100
COc1ccc(N2C(=O)C3CCCN3C2=O)cc1 (configuration not stated) | 17 | 104 | 103 | 65* | 116 | 104
CCCC(=O)c1ccc(O)cc1O | / | 93 | 90 | 8 | ? | 90
O=C(Nc1ccc2oc(=O)ccc2c1)c1ccc(-c2cccc([N+](=O)[O-])c2)o1 | / | 98 | 102 | 65* | ? | 97
CC(C)N=C(NS(=O)(=O)c1ccccc1)C(Cl)(Cl)Cl | 18 | 99 | 101 | 7 | 97 | 102
Oc1ccc(C=Nc2ccc3ncccc3c2)c(O)c1 | 17 | 106 | 100 | 69* | 117 | 105
CC(C)CCNC(=O)CN(C(=O)CCC(=O)Nc1ccccn1)c1ccc(F)c(Cl)c1 | 14 | 99 | 100 | 12 | ? | 101
Cc1cc(C)nc(Nc2ncc(O)n2-c2ccc(C)c(C)c2)n1 | 18 | 105 | 104 | 56* | 112 | 104
SMILES | GSH fluor | RGS4-Gao reg | RGS8-Gao | Avidin bead fluor | RGS7-Gao reg | RGS16-Gao
COc1ccc(NC(=O)CSc2ccccn2)cc1OC | 29 | 100 | 101 | 15 | 99 | 102
c1ccc(CCc2nc3ccccc3[nH]2)cc1 | 11 | 91 | 95 | 11 | 93 | 100
N#Cc1c(N)oc(-c2ccccc2)c1-c1ccccc1 | 268* | 100 | 101 | 10 | 98 | 99
O=C(/C=C/c1ccc2c(c1)OCO2)Nc1nc2ccc(F)cc2s1 | / | 99 | 100 | 10 | ? | 99
Cc1ccccc1NC(=O)CSc1nc(O)cc(=O)n1C | / | 100 | 99 | 7 | ? | 102
CN(Cc1ccccc1)S(=O)(=O)c1ccc(NS(=O)(=O)Cc2ccccc2)cc1 | 11 | 100 | 101 | 50* | 107 | 104
COc1ccc(OCC(=O)Nc2ccccc2OC(F)F)cc1 | 56 | 102 | 103 | 8 | 102 | 99
CCCN(Cc1cc2cc(OC)ccc2[nH]c1=O)C(=O)c1ccco1 | / | 125 | 100 | 49* | ? | 102
CCOC(=O)C1=C(C)NC2=C(C(=O)CC(C)(C)C2)C1c1coc2ccccc2c1=O (configuration not stated) | 19 | 107 | 103 | 60* | 106 | 122
COc1ccc(N2C(=O)CSC23C(=O)Nc2ccccc23)cc1 (configuration not stated) | 100* | 99 | 101 | 7 | 101 | 102
Cc1cccc(-c2c3c(=O)n(C)c(=O)n(C)c3cn2CC2CCCO2)c1 (configuration not stated) | 261* | 84 | 93 | 6 | 99 | 87
CN(C)C(=O)c1nc(C#N)c(N(C)C)o1 | 257* | 97 | 97 | 7 | 98 | 98
O=C(CCCn1nnc2ccccc2c1=O)N[C@H](C(=O)O)c1ccccc1 | / | 117 | 98 | 49* | ? | 97
COc1ccc(NC(=O)CCN2CCN(S(=O)(=O)c3cc(Cl)ccc3Cl)CC2)cc1 | 29 | 136 | 106 | 60* | 114 | 156
CC1=CC(=O)c2c(O)ccc(O)c2C1=O | 14 | 85 | 74 | 2 | 57 | 55
C=C(C)C(=O)Nc1cccnc1Oc1ccc(F)cc1F | / | 99 | 100 | 9 | ? | 101
Cc1nnc(SCc2ccccn2)n(N)c1=O | 10 | 101 | 100 | 4 | 98 | 98
Cc1ccc(CN2CCN(/N=C/c3sccc3C)CC2)c(C)c1 | 7 | 117 | 103 | 1 | 106 | 85
CCC(C)NC(=O)C1c2cc(OC)c(OC)cc2C(=O)N(C)C1c1cccs1 (configuration not stated) | 22 | 106 | 100 | 67* | 116 | 104
CS(=O)(=O)NCCCCCCNS(C)(=O)=O | 7 | 104 | 107 | 23 | 100 | 110
CCOC(=O)C1CCCN(C(=O)COC(=O)C2=COCCO2)C1 (configuration not stated) | 12 | 104 | 99 | 71* | 119 | 103
Cc1onc(-c2c(Cl)cccc2Cl)c1NC(=O)N(C)N | / | 135 | 106 | 49* | ? | 131
